Screening data as filed in PubChem.
Hits are enriched below; roughly 2.3% of the tested compounds scored in any of these assays.
Bcl-xL primary = inhibitors of human Bcl-xL, primary screen, biochemical, fluorescence polarization, HTS. Bcl-2-like protein 1 (Homo sapiens), Q07817. GST-Bcl-xL / FITC-Bim BH3 peptide fluorescence polarization. inhibition, % at 10.9 µM. actives 0.7% (n = 320,000). AID 2129, 2009;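 active = inhibition above the mean of all tested compounds plus 3 SD, cutoff set per campaign, cut at about 30% in these data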;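 also: 0% = DMSO wells and 100% = unlabeled Bim-BH3 peptide competitor; inhibitors lower millipolarization by displacing the labeled peptide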
Target sequence (Q07817 whole entry, looked up): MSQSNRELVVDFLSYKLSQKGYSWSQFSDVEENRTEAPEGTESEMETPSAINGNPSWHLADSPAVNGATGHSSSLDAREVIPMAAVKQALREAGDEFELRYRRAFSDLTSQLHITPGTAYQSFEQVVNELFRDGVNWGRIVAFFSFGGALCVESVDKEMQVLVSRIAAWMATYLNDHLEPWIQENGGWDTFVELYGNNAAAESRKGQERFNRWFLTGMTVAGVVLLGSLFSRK
Mcl-1 Bim block = inhibitors of Bim peptide binding to Mcl-1, primary screen, biochemical, bead-based flow cytometry, multiplex | Induced myeloid leukemia cell differentiation protein Mcl-1 (Homo sapiens), Q07820 | inhibition, % at 10 µM | AID 1009, 2008 | Bim peptide-Mcl-1 binding | actives 0.1% (n = 190,000); in the data active = inhibition above about 40%;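 also: 0% = no compound tracer wells and 100% = peptide blocker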
Mcl1-Noxa inh = Mcl-1/Noxa binding inhibitors, primary screen, biochemical, TR-FRET, 1536-well | actives 1.5% (n = 220,000) | inhibition, % at 21.7 µM | TR-FRET Mcl-1/Noxa peptide binding, 2 h | AID 1022, 2008;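 active = compounds that cut the protein-peptide binding signal by more than 50% relative to plate controls in a single-dose test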;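 also: His-tagged Mcl-1 with rhodamine Noxa BH3 peptide and terbium anti-His antibody; 0% = Mcl-1 plus Noxa peptide wells and 100% = peptide-only wells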
MCL1-BIM inh = inhibitors of MCL1 binding to BIM-BH3, primary screen, biochemical, fluorescence polarization; Induced myeloid leukemia cell differentiation protein Mcl-1 (Homo sapiens), Q07820; GST-MCL1 / FITC-Bim-BH3 fluorescence polarization; inhibition, % at 10.9 µM; actives 0.68% (n = 320,000); AID 2057, 2009;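 active = inhibition above the mean inhibition of all tested compounds plus 3 SD, set per campaign, cut at about 40% in these data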;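 also: 0% = DMSO wells and 100% = unlabeled Bim-BH3 peptide control; higher means more loss of mP so more displacement of Bim peptide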
GLD-1 TGE inh = GLD-1/TGE RNA complex disruptors, primary screen, biochemical, fluorescence polarization. inhibition, % at 5.96 µM. actives 0.44% (n = 320,000). Female germline-specific tumor suppressor gld-1 (Caenorhabditis elegans), Q17339. purified GLD-1 + fluorescein TGE RNA. AID 2280, 2010;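 active = percent inhibition above a per-plate cutoff, the plate mean of test compounds plus 3 SD, cut at about 30% in these data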;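 also: 0% = DMSO wells with GLD-1 and probe and 100% = wells lacking GLD-1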
Mcl1-Bid inh = Mcl-1/Bid binding inhibitors, primary screen, biochemical, TR-FRET, 1536-well | inhibition, % at 21.7 µM | actives 0.97% (n = 220,000) | TR-FRET Mcl-1/Bid-Dy647 peptide binding | Induced myeloid leukemia cell differentiation protein Mcl-1 (Homo sapiens), Q07820;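 active = compounds that cut the binding signal by more than half at the single screening dose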;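 also: His-tagged Mcl-1 with europium anti-His antibody binding Bid BH3 peptide; 0% = Mcl-1 plus peptide wells and 100% = peptide-only wells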
Bcl-xL conf = Bcl-xL inhibitors blocking Bim BH3 binding, confirmation, counter-screen for MCL1 inhibitor project, biochemical, fluorescence polarization; inhibition, % at 10.9 µM; actives 54% (n = 1,700); shares compounds with MCL1-BIM inh; GST-Bcl-xL / FITC-Bim BH3 peptide FP binding;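 active = inhibition above a cutoff equal to the mean inhibition of all tested compounds plus 3 SD, cut at about 30% in these data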;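 also: 0% = DMSO wells and 100% = unlabeled Bim BH3 control peptide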
MCL1 BIM confirm = inhibitors of MCL1 binding to BIM-BH3, confirmation, biochemical, fluorescence polarization, triplicate | GST-MCL1 / FITC-Bim-BH3 fluorescence polarization | shares compounds with MCL1-BIM inh | inhibition, % at 10.9 µM | actives 61% (n = 1,700);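 active = inhibition above the average of all tested compounds plus 3 SD, cut at about 40% in these data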;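 also: 0% = DMSO wells and 100% = unlabeled Bim-BH3 control peptide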
GLD-1 TGE cf = GLD-1/TGE RNA binding inhibitors, retest, confirmation, biochemical, fluorescence polarization, triplicate; shares compounds with GLD-1 TGE inh; GLD-1/FL-TGE RNA fluorescence polarization; inhibition, % at 5.96 µM; actives 10% (n = 550);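 active = average inhibition across triplicates above the hit cutoff set in the primary screen, cut at about 32% in these data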;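 also: 0% = GLD-1 with RNA probe and DMSO and 100% = wells lacking GLD-1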
An asterisk follows results filed as active; / = no result shown.

SMILES	Bcl-xL primary	Mcl-1 Bim block	Mcl1-Noxa inh	MCL1-BIM inh	GLD-1 TGE inh	Mcl1-Bid inh	Bcl-xL conf	MCL1 BIM confirm	GLD-1 TGE cf
Cc1c(NC(=O)c2ccc(S(=O)(=O)N(C)c3ccccc3)cc2)c(=O)n(-c2ccccc2)n1C	3	0	-2	7	1	-15	/	/	/
Cc1ccc2c3c(cccc13)-c1ccccc1C2=O	37*	11	13	42*	43*	-1	27	31	39*
[O-][n+]1c2ccccc2[n+]([O-])c2cc(O)ccc21	17	/	/	46*	10	/	45*	77*	/
CCOC(=O)c1nncc(-c2ccccc2)n1	2	/	/	-1	0	/	/	/	/
CSc1nc(NS(=O)(=O)c2ccc(F)cc2F)nn1C	8	/	/	2	2	/	/	/	/
CCOC(=O)c1sc(=S)n(C)c1C	9	0	3	8	1	-25	/	/	/
Cc1ccc(C=C2C(Cl)=C(Cl)C(Cl)=C2Cl)cc1	28	/	53*	69*	-4	-1	23	30	/
CCC(=O)OCCNc1cc(Sc2nc3ccccc3s2)c2nonc2c1[N+](=O)[O-]	62*	2	58*	60*	38*	-100	56*	72*	25
S=c1nc(-c2cccc(Cl)c2)[nH][nH]1	7	-5	35	9	2	-28	/	/	/
CC(C)(C)c1ccccc1NC(=O)c1ccc(-n2cncn2)c([N+](=O)[O-])c1	-6	/	/	-14	2	/	/	/	/
CN1CCN(C(c2ccc(Br)cc2)c2cc(Cl)c3cccnc3c2O)CC1 (stereo unspecified)	20	/	/	40*	-2	/	47*	106*	/
CC(=O)c1ccc(OCCCC(=O)N2CCN(S(=O)(=O)c3ccc(C)cc3C)CC2)cc1	1	/	/	-3	2	/	/	/	/
O=C(NC1=NCCS1)c1cc(-c2cccs2)nc2ccccc12	-3	/	8	-9	5	-93	/	/	/
N#Cc1c(N)sc(=S)c2c1CCCCC2	87*	-4	71*	113*	56*	25	62*	76*	24
Cc1cc(Nc2ccc([N+](=O)[O-])cc2)c2ccccc2n1	4	/	/	-4	2	/	/	/	/
Cc1cnc(C(=O)Nc2ccccc2-c2ccc(C)o2)cn1	36*	-6	-1	38	42*	-23	/	/	2
COc1ccc(S(=O)(=O)/N=C2/NC(=O)/C(=C\c3cc(OC)c(OC)cc3[N+](=O)[O-])S2)cc1	16	-1	5	11	1	-16	/	/	/
COC(=O)CCCC1=CC2=CC(=O)C(C)(OC(=O)c3cccs3)C(=O)C2=CN1c1ccc(OC)cc1 (stereo unspecified)	15	/	-31	14	1	-66	/	/	/
COc1ccc(/C=C/C(=O)C(C(N)=O)=C2SCCS2)cc1	9	17	20	8	-8	-9	/	/	/
N#Cc1c(-c2ccco2)cc(-c2cccnc2)nc1N	46*	7	62*	75*	44*	-12	16	12	-4
CCC1OC2(C)OC(=N)C1(C#N)C(C#N)(C#N)C2c1ccccc1 (stereo unspecified)	60*	-1	18	55*	44*	-33	14	12	-1
